From PubChem BioAssay (Tox21)
Inconclusive results are not listed. A call without a number means that no potency is given here. The source made the active and inactive calls. Calls come from the whole dose curve; as a rule, active = well fitted inhibition curve with a large enough effect in the repeat runs; inconclusive = weak or mixed curves; inactive = flat fitted curve, though single readings scatter.
Potency is the fitted concentration of half-maximal effect.

What follows are compounds tested against Voltage-gated inwardly rectifying potassium channel KCNH2 (Homo sapiens) (UniProt Q12809) (assay: Human Ether-a-go-go-Related Gene (hERG) channel small molecule antagonists: fluorescence cell-based qHTS assay (AID 1671200; note: nearly all actives have a fitted effect of over 50% in size)). Details: hERG-U2OS cells, FluxOR thallium flux fluorescence; series mostly up to 76.8 µM.
Chain of Voltage-gated inwardly rectifying potassium channel KCNH2 (Homo sapiens) (Q12809 whole entry, looked up): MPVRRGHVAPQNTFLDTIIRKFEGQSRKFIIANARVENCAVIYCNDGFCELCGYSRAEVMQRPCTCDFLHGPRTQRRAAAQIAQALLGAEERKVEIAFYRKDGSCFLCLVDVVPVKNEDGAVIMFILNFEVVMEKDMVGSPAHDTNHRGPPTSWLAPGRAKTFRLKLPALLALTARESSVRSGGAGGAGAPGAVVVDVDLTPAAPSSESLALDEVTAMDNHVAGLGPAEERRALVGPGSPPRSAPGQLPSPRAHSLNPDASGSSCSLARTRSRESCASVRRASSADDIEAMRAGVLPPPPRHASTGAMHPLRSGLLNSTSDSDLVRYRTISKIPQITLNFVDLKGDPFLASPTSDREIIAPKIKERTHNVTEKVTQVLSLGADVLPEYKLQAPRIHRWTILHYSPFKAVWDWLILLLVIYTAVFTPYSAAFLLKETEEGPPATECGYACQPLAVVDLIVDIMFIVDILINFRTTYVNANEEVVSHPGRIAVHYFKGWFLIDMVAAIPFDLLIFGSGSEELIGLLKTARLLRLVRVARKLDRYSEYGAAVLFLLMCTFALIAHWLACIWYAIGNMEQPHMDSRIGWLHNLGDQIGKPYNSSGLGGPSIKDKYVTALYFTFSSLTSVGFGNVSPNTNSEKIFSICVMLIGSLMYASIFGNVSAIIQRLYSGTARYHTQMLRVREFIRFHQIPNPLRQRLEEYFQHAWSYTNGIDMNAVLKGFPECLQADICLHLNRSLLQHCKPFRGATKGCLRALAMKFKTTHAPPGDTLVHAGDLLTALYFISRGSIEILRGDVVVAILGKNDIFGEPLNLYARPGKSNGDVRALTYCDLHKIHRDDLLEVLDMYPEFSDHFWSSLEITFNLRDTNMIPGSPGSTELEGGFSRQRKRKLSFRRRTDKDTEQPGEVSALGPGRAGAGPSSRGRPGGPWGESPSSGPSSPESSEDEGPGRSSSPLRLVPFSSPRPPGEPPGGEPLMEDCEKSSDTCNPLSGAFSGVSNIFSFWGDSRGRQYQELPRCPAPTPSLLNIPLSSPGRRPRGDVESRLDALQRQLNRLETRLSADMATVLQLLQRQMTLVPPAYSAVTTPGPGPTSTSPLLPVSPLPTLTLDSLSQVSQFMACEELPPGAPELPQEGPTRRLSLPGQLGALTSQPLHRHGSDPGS
From the text: National Center for Advancing Translational Sciences [NCATS]
U.S. Environmental Protection Agency [EPA]
National Institutes of Environmental Health Sciences [NIEHS]
National Toxicology Program [NTP]
U.S. Food and Drug Administration [FDA]
Mutations in the hERG channel cause Long QT (LQT) syndrome. LQT syndrome is a cardiac disorder which can cause ventricle arrhythmia and sudden death. Additionally, compounds which block the hERG channel can cause acquired LQT syndrome. Several FDA approved drugs have been removed from the market due to their hERG blocking activity. A cell-based hERG channel inhibition assay can be used to screen chemical compounds that inhibit hERG channel. This assay measures hERG channel activity using thallium ions as surrogate ions to measure potassium into the cells.
Tox21 Assay Protocol Summary:
hERG-U2OS cells were resuspended in culture medium and dispensed into 1536-well, black wall/clear-bottom plates at 1000cells/well/3uL using a Multidrop Combi dispenser (Thermo Fisher, Waltham, MA). After plates were incubated at 37 C overnight, 3 uL of Loading Buffer provided by FluxOR II Potassium Ion Channel Assay kit (Thermo, Carlsbad, CA) was added to each well. The assay plates were then incubated at room temperature in the dark for 1h. […] After the assay plates were incubated at room temperature for 10 min, 1 uL of Stimulus Buffer provided by FluxOR II Potassium Ion Channel Assay kit was added into each well and fluorescence intensity (480nm excitation/540nm emission) was continuously measured for 2 min at 1 second intervals using a Functional Drug Screening System (FDSS) 7000EX kinetic plate reader (Hamamatsu, Japan).
For O=CC=C(c1ccccc1)c1ccccc1, the Potency was 39.2 µM (active).
With CCOC(=O)/C=C(C)/C=C/C=C(C)/C=C/c1c(C)cc(OC)c(C)c1C the Potency was “inactive”.
For CCCC/C=C/CCCCO, the Potency was “inactive”.
C=CC(=O)OCCn1c(=O)n(CCOC(=O)C=C)c(=O)n(CCOC(=O)C=C)c1=O was tested, and the Potency was “inactive”.
In the case of C[C@@H](NCCCc1cccc(C(F)(F)F)c1)c1cccc2ccccc12, the Potency was 10.7 µM (active).
With CCOC(=O)O[C@]1(C(=O)OCCl)CC[C@H]2[C@@H]3CCC4=CC(=O)C=C[C@]4(C)[C@H]3[C@@H](O)C[C@@]21C the Potency was “inactive”.
For Oc1ccc2cc(SSc3ccc4cc(O)ccc4c3)ccc2c1, the Potency was “inactive”.
With [Cl][Au]([Cl])[Cl] the Potency was “inactive”.
For C=C(C)C(=O)OCC[N+](C)(C)C, the Potency was “inactive”.
COc1ccc(C(=O)/C(Br)=C\C(=O)O)cc1 was tested, and the Potency was “inactive”.
In the case of CCCCCOC(=O)CCCC, the Potency was “inactive”.
For Nc1ccccc1O, the Potency was “inactive”.
CC(=O)OCC(C)OC(C)=O (stereo not given) was tested, and the Potency was “inactive”.
O=C(O)c1ccc(Cl)c(Cl)c1 was tested, and the Potency was “inactive”.
For Cc1cc(O)c(C(C)(C)C)cc1Sc1cc(C(C)(C)C)c(O)cc1C, the Potency was “inactive”.
O=c1[nH]sc2ccccc12 was tested, and the Potency was 49 µM (active).
With C=CC(=O)OCC(CO)(COC(=O)C=C)COC(=O)C=C the Potency was “inactive”.
For O=C(Oc1cccc2cccnc12)c1ccccc1, the Potency was “inactive”.
CCCCCCCCNC(C)C(O)c1ccc(SC(C)C)cc1 (stereo not given) was tested, and the Potency was 0.268 µM (active).
For O=C(NOCC1CC1)c1ccc(F)c(F)c1Nc1ccc(I)cc1Cl, the Potency was “inactive”.
With O=C(c1ccc(O)cc1O)c1ccc(O)cc1O the Potency was “inactive”.
For CC(C)(C)NC(=O)[C@@H]1C[C@@H]2CCCC[C@@H]2CN1C[C@@H](O)[C@H](Cc1ccccc1)NC(=O)[C@H](CC(N)=O)NC(=O)c1ccc2ccccc2n1, the Potency was 22.2 µM (active).
In the case of Oc1c(Cl)cc(Cl)c2cccnc12, the Potency was “inactive”.
CN(C)c1ccc(C2(c3ccc(N(C)C)cc3)OC(=O)c3cc(N(C)C)ccc32)cc1 was tested, and the Potency was “inactive”.
In the case of CCCCC(CC)CN=C(N)NC(N)=NCCCCCCN=C(N)NC(N)=NCC(CC)CCCC (stereo not given), the Potency was “inactive”.
In the case of O=C1C=CC(=O)N1, the Potency was “inactive”.
With COc1cc(/C=C/C(=O)O[C@H]2CC[C@]34C[C@]35CC[C@]3(C)[C@@H]([C@H](C)CCC=C(C)C)CC[C@@]3(C)[C@@H]5CC[C@H]4C2(C)C)ccc1O the Potency was “inactive”.
In the case of CCCCCOc1ccccc1/C(=C\SC)n1ccnc1, the Potency was 15.1 µM (active).
For O=C(OCC1CO1)C1CCCCC1C(=O)OCC1CO1 (stereo not given), the Potency was “inactive”.
C/C=C(\C)C(=O)OCc1ccccc1 was tested, and the Potency was “inactive”.
With O=C(O)c1cc(O)c2c(c1)C(=O)c1cccc(O)c1C2=O the Potency was “inactive”.
In the case of CCCCN1CCCC[C@H]1C(=O)Nc1c(C)cccc1C, the Potency was “inactive”.
Nc1ccc2cc(S(=O)(=O)O)cc(O)c2c1N=Nc1ccccc1C(F)(F)F was tested, and the Potency was “inactive”.
In the case of NC(=O)C1(N2CCCCC2)CCN(CCCN2c3ccccc3CCc3ccc(Cl)cc32)CC1, the Potency was 1.34 µM (active).
With Cc1nc(-c2ccc3c(c2)CCN(CCC2CCC(NC(=O)/C=C/c4ccc(F)cc4)CC2)CC3)no1 (stereo not given) the Potency was 0.873 µM (active).
With O=C(c1ccc(F)cc1)C1CCN(CCn2c(=O)[nH]c3ccccc3c2=O)CC1 the Potency was 2.39 µM (active).
With O=C(N/N=C/c1ccccc1O)c1ccncc1 the Potency was “inactive”.
In the case of CCC(C)(C)C1CCCCC1OC(C)=O (stereo not given), the Potency was “inactive”.
For Cc1[nH]cnc1C[C@H]1CCc2c(C)c3ccccc3n2C1=O, the Potency was 5.36 µM (active).
In the case of CC(C)C(C)(C)C(C)(C)C(C)(C)S, the Potency was “inactive”.
